Experimental data published in PubChem BioAssay AID686978 (National Center for Advancing Translational Sciences (NCATS), 2013).
Screen size: about 420,000 compounds; about 64,000 (15%) were called active. Roughly 27% stayed inconclusive and do not appear here. The call rests on the fitted dose curve; in most records, active means well fitted inhibition curve with a large enough effect; inconclusive means small, poorly fitted or top-dose-only effect; inactive means flat fitted curve, though single readings scatter. Not all results are given here. Entries that show only a call come without a potency.
Potency means the concentration at half of the fitted maximal effect.

Experiment: qHTS for Inhibitors of human tyrosyl-DNA phosphodiesterase 1 (TDP1): qHTS in cells in absence of CPT; further: nearly all actives have a fitted effect of over 55% in size
Settings: DT40 Tdp1-/- hTDP1 cells, no CPT, ATP luminescence, 48 h; activity change, negative = growth inhibition: at 46.2 µM (top of the series)
Outline: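 Cells were dispensed at 400 per well, compounds added by pin tool, plates incubated ≥48 hr at 37 °C, then CellTiter-Glo added for 30 min at room temperature before luminescence reading. Line: DT40 Tdp1-/- complemented with hTDP1; camptothecin omitted.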
In the case of CCC(=O)/C(=C(/O)c1ccccc1)c1nc2ccccc2[nH]1, the Potency is reported as “inactive”.
With NS(=O)(=O)c1ccc(CCNC(=O)CNC(=O)Cc2ccccc2)cc1 the Potency was “inactive”.
With COc1ccc(CNC(=O)[C@H](Cc2c[nH]c3ccccc23)NC(C)=O)cc1OC the Potency was “inactive”.
In the case of COc1ccc(CNC(=O)CCN2C(=O)c3ccccc3C2=O)cc1, the Potency is reported as “inactive”.
In the case of C=CCn1c(SCc2ccc(C(=O)NCCO)cc2)nc2ccccc2c1=O, the Potency is reported as “inactive”.
With CC(CC(=O)Nc1cc(C(F)(F)F)ccc1Cl)c1ccccc1 (stereo not given) the Potency was “inactive”.
In the case of COC(=O)c1sc(NC(=S)NC(=O)c2ccc(C)cc2)nc1C, the Potency is reported as “inactive”.
For Cc1cc(NC(=O)Nc2ccccc2)n(-c2ccccc2)n1, the Potency was “inactive”.
With COc1ccc(OC)c(C(c2nnnn2C(C)(C)C)N2CCc3ccccc3C2)c1 (stereo not given) the Potency was 13 µM (active).
For O=c1c2c3c(sc2n(CCN2CCCC2)c(=O)n1Cc1ccccc1)CCCCC3, the Potency was 11.6 µM (active).
In the case of CN1CCN(NC(=O)c2ccc(S(=O)(=O)N3CCCCCC3)cc2)CC1, the Potency is reported as “inactive”.
For Cc1ccc(N(CC(=O)Nc2cc(C)cc(C)c2)S(=O)(=O)c2cccc3nonc23)cc1, the Potency was “inactive”.
In the case of O=C(COC(=O)c1ccc(F)cc1)Nc1ccc2c(c1)OCO2, the Potency is reported as “inactive”.
With N#Cc1ccc(CSc2ncccn2)cc1 the Potency was “inactive”.
In the case of Cc1ccc(C)c(SCc2nc3sc(C(=O)O)c(C)c3c(=O)[nH]2)c1, the Potency is reported as “inactive”.
In the case of O=C(c1ccc(O)cc1)c1ccc(C(=O)O)c(C(=O)O)c1, the Potency is reported as “inactive”.
With O=C(CN(Cc1ccccc1)C(=O)c1ccc2c(c1)OCCO2)NCc1ccc2c(c1)OCO2 the Potency was “inactive”.
For O=C(CN1CCN(S(=O)(=O)/C=C/c2ccccc2)CC1)Nc1ccc(N2CCOCC2)cc1, the Potency was “inactive”.
In the case of COc1ccc(N2C(=O)CNC2=S)cc1, the Potency is reported as “inactive”.
With CCCNC(=O)CCn1cc(-c2ccc(OC)cc2)nc1CCN the Potency was “inactive”.
In the case of CC(NS(=O)(=O)c1ccccc1)c1n[nH]c(=S)n1-c1ccccc1 (stereo not given), the Potency is reported as “inactive”.
For Cc1nc2ccc(S(=O)(=O)NCC(=O)NCCN3CCCCC3C)cc2s1 (stereo not given), the Potency was “inactive”.
With CCNC(=S)N(CCN(CC)CC)Cc1cc2cc3c(cc2[nH]c1=O)OCCO3 the Potency was “inactive”.
With CC(C)N(C(=O)[C@H]1C[C@H](CC(=O)NC(C)(C)C)C(=O)N2CCc3c([nH]c4ccc(Cl)cc34)[C@]12C)C(C)C the Potency was 6.51 µM (active).
In the case of NNC(=O)C1CC(O)CN1S(=O)(=O)c1ccc(Cl)cc1 (stereo not given), the Potency is reported as “inactive”.
In the case of COc1ccc(C(O)(C2CCCCC2)C(CN2CCCC2)c2ccccc2)cc1 (stereo not given), the Potency is reported as 18.4 µM (active).
With NS(=O)(=O)c1ccc(NC(=O)COC(=O)c2c3c(nc4ccccc24)/C(=C\c2ccc4c(c2)OCO4)CCC3)cc1 the Potency was 13 µM (active).
With Cc1ccc(-n2ncc3c(=O)n(-c4ccc(C)c(C)c4)c(-c4ccco4)nc32)cc1 the Potency was 18.4 µM (active).
With CCO[C@@H]1OC(C(=O)N2CCOCC2)=C[C@H](C)[C@H]1CCCO the Potency was “inactive”.
With CCc1nc2onc(C)c2c(=O)n1CC(=O)O the Potency was “inactive”.
With CC(C)c1nc(SCC(=O)NC(=O)NC(C)(C)C)n[nH]1 the Potency was “inactive”.
For O=c1oc2ccccc2cc1-c1cn(-c2ccccc2)c(=S)[nH]1, the Potency was 3.26 µM (active).
For Cc1[nH]c2ccccc2c1-c1ccc(Cl)nn1, the Potency was “inactive”.
For Cc1ccc(S(=O)(=O)/N=C(/Nc2ccccn2)c2ccc(Cl)cc2)cc1, the Potency was “inactive”.
For Cc1ccc(Nc2cc(=O)n(C3CCCCC3)c(=O)[nH]2)cc1C, the Potency was “inactive”.
For COc1ccc(CN2CCN(Cc3cn(C)nc3-c3ccccc3)CC2CCO)c(C)c1C (stereo not given), the Potency was 18.4 µM (active).
For CN(C)S(=O)(=O)c1ccc(C(=O)NCCN=C2NS(=O)(=O)c3ccccc32)cc1, the Potency was “inactive”.
With Cc1cc(NC(=O)Cn2nc(C(F)(F)F)c3c2CCCC3)no1 the Potency was “inactive”.
For O=C(NC(=O)c1ccccc1)Nc1ccccc1O, the Potency was “inactive”.
For O=C(O)c1ccc(NC(=O)c2cccs2)cc1, the Potency was “inactive”.
For CCc1ccc(N2C(=O)CN(S(=O)(=O)CC)CC2(C)C(=O)NC2CCCCC2)cc1 (stereo not given), the Potency was “inactive”.
For Cc1ccc(C(=O)Nc2ccc(NC(=O)c3cccs3)cc2)c(C)c1, the Potency was “inactive”.
For COCCN(CCOC)S(=O)(=O)NC[C@H]1O[C@@H](n2cnc3c(N)ncnc32)[C@H](O)[C@@H]1O, the Potency was “inactive”.
With CCc1cccc(C)c1NS(=O)(=O)c1c(C)nc2sccn2c1=O the Potency was “inactive”.
For Cc1cccc(C)c1N1CCN(S(=O)(=O)N2CCOCC2)CC1, the Potency was “inactive”.
For COc1ccc(N2CCN(C3CC(=O)N(c4ccc5c(c4)OCCO5)C3=O)CC2)cc1 (stereo not given), the Potency was “inactive”.
With O=[N+]([O-])c1ccc(CN2CC(N3CCC(c4ccccc4)CC3)CS2(=O)=O)cc1 (stereo not given) the Potency was 23.1 µM (active).
In the case of O=C(COC(=O)CN1C(=O)C2CCCCC2C1=O)Nc1ccc(F)c(F)c1F (stereo not given), the Potency is reported as “inactive”.
With CCCCn1nc(C(=O)N2CCc3ccccc32)c2ccccc2c1=O the Potency was 16.4 µM (active).
With O=S(=O)(NCCc1ccncc1)c1ccccc1 the Potency was “inactive”.
In the case of CC1(C)Cc2c(cnn2-c2cccc(F)c2)C(NC(=O)c2cc[n+]([O-])cc2)C1 (stereo not given), the Potency is reported as “inactive”.
With Cc1cn(C2CC(O)C(CO)O2)c(=O)n(CCCc2ccccc2)c1=O (stereo not given) the Potency was “inactive”.
With O=S1(=O)CCO[C@H]2Cc3ccccc3[C@H]2N1Cc1ccccc1 the Potency was “inactive”.
In the case of O=c1nc2s/c(=C\c3ccco3)c(=O)n2nc1Cc1ccccc1, the Potency is reported as “inactive”.
For NC(=O)C[n+]1cccc(C(N)=O)c1, the Potency was “inactive”.
With Cc1cccc(-n2c(C)cc(/C=N\NC(=O)c3cccs3)c2C)c1 the Potency was 16.4 µM (active).
For COc1ccc(-n2c(C)nc3c(cnn3-c3ccccc3)c2=O)cc1, the Potency was 16.4 µM (active).
In the case of NC(=O)C1(N2CCCC2)CCN(Cc2ccccc2)CC1, the Potency is reported as “inactive”.
In the case of CC(C)CNC(=S)NNC(=O)c1ccccc1OC(F)F, the Potency is reported as “inactive”.
With CCOC(=O)C1=C(C)Nc2nc3ccccc3n2C1c1cccs1 (stereo not given) the Potency was “inactive”.
In the case of Cc1ccc(S(=O)(=O)N2[C@@H](c3cccc(Cl)c3)C(C(=O)O)=CC[C@H]2c2ccc(Cl)c(Cl)c2)cc1, the Potency is reported as “inactive”.
In the case of O=C(NCc1ccccn1)C1CCN(S(=O)(=O)c2ccc(Br)cc2)CC1, the Potency is reported as “inactive”.
For CC(=O)c1ccc(NC(=O)CSC(=S)N2CCCC2)cc1, the Potency was “inactive”.
In the case of O=C(CCN1CCc2ccccc2C(O)(c2ccccc2)C1)c1ccc2c(c1)OCCO2 (stereo not given), the Potency is reported as 2.91 µM (active).
With CCOCCCN(C)C1CCN(C(=O)c2oc3ccccc3c2NC(=O)Cc2cccc([N+](=O)[O-])c2)CC1 the Potency was “inactive”.
For Cc1oc(C(N)=O)cc1COc1ccc(C(N)=O)cc1, the Potency was “inactive”.
For O=C(Nc1ccccc1N1CCOCC1)c1ccncc1, the Potency was “inactive”.
For Cc1ccc(CNS(=O)(=O)c2ccc(-c3cc(C(F)(F)F)on3)s2)cc1, the Potency was “inactive”.
In the case of CCOC(=O)[C@H]1[C@H]2COc3ccc(OC)cc3[C@@H]2N2C(=O)c3ccc(F)cc3NC(=O)[C@@]12C, the Potency is reported as “inactive”.
With COC(=O)c1cc(=O)n(-c2c(Cl)cc(C(F)(F)F)cc2Cl)[nH]1 the Potency was “inactive”.
